# Laboratory results from PubChem BioAssay AID743145 (Broad Institute, 2013).
# Results with a measured potency or affinity are listed apart. Calls of active or inactive are those of the source. No rule for the calls is given here.
# Assay: COV434 cell viability loss – plate reader, dry powder, SA7, cytotoxicity control for PAX8 inhibitor project, dose response (AID 743145)
# Settings: series mostly up to 35 µM
row,SMILES,outcome
1,C[C@@H]1CN([C@H](C)CO)C(=O)CCCn2cc(nn2)CO[C@H]1CN(C)C(=O)Nc1ccc(-c2cccs2)cc1,inactive
2,C[C@H]1CN([C@@H](C)CO)C(=O)Cc2cc(NC(=O)NC3CCCCC3)ccc2O[C@@H]1CN(C)Cc1ccc(-c2ccccc2)cc1,inactive
3,C[C@H]1CN([C@@H](C)CO)C(=O)CCCn2nncc2CO[C@@H]1CN(C)C(=O)Nc1ccc(-c2cccs2)cc1,inactive
4,COc1ccc(S(=O)(=O)N2CCCCN3[C@H](CO)[C@H](c4ccc(C#CC(C)C)cc4)[C@H]3C2)cc1,inactive
5,COc1cccc(C#Cc2ccc([C@@H]3[C@@H](C#N)N(C(=O)C4CCCCC4)[C@H]3CO)cc2)c1,inactive
6,O=C(CCS(=O)(=O)c1ccccc1)Nc1nc2ccc(F)cc2s1,inactive
7,N#C[C@@H]1[C@@H](c2ccc(-c3ccccc3F)cc2)[C@@H](CO)N1C(=O)C1CCC1,inactive
8,O=C(CN1C(=O)c2ccccc2S1(=O)=O)c1ccccc1Cl,inactive
9,COc1cccc(-c2ccc([C@H]3[C@@H](CO)N(C(=O)Cc4ccccc4)[C@H]3C#N)cc2)c1,inactive
10,O=C1/C(=C/c2ccccc2)SC(=S)N1CC(=O)N1CCCCC1c1cccnc1 (stereo not drawn),inactive
11,C[C@H](CO)N1C[C@H](C)[C@@H](CN(C)S(=O)(=O)c2ccc(-c3ccccc3)cc2)OCc2cn(nn2)CCCC1=O,inactive
12,COc1cccc(C#Cc2ccc([C@@H]3[C@@H](C#N)N(C(=O)C4CCCC4)[C@@H]3CO)cc2)c1,inactive
13,COc1ccc(S(=O)(=O)Nc2ccc3c(c2)CC(=O)N([C@@H](C)CO)C[C@H](C)[C@@H](CN(C)Cc2ccc(C(F)(F)F)cc2)O3)cc1,inactive
